Bioassay records from PubChem BioAssay.
Compounds with a hit are over-represented: about 3.9% of the library has one in this group of screens.
3CLpro inhibitor: SARS-CoV 3CLpro protease inhibition | recombinant SARS-CoV 3CLpro, quenched FRET peptide cleavage | hit rate 0.14% among 290,000 | P0C6X7 | inhibition, % at 6 µM; in the data active = inhibition above about 12%
GDH-TPI inh: GDH-TPI coupled enzyme inhibition counter-screen; inhibition, % at 4.8 µM; hit rate 1.2% among 360,000; GDH-TPI coupled enzyme counterscreen, NADH absorbance; in the data active = inhibition above about 30%
BH1578 lux ind: inducers of Vibrio cholerae quorum light production without autoinducers; V. cholerae BH1578 lux reporter, luminescence, 6 h; activation, % at 18.7 µM; hit rate 0.16% among 350,000; AID 588436; in the data active = activation mostly above about 9.7%, no sharp cut-off
Mtb FBA inh: Mtb fructose-bisphosphate aldolase inhibition. purified M. tuberculosis FBA, fluorescence read-out. inhibition, % at 1 µM. hit rate 2.3% among 360,000. AID 588726; in the data active = inhibition above about 27%
Target sequence (P9WQA3 whole entry, looked up): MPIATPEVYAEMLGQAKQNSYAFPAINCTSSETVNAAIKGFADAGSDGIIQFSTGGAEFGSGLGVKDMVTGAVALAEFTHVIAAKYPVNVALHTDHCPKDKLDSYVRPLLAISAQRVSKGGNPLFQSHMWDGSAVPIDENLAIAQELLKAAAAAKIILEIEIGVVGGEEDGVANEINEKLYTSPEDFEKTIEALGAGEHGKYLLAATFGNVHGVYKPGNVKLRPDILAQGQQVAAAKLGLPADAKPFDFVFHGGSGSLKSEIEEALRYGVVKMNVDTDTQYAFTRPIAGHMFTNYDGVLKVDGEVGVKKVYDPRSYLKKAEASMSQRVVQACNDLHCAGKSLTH
PrPC TRFRET: reduces human prion protein on the cell surface. hit rate 0.43% among 370,000. AID 720596. cell surface PrPC, TR-FRET read-out. inhibition, % at 13.8 µM. P04156; in the data active = inhibition above about 24%
Of the large screens only hits and unclear results are named; the others gave an inactive call.

CCc1c(C)nc2ncnn2c1Nc1ccc(C(C)=O)cc1	GDH-TPI inh 39.5
O=C1CCCC2=C1C(c1cccnc1)Nc1ccccc1N2 (stereo not drawn)	GDH-TPI inh 30.8
COc1ccc(C(O)c2ncc(-c3cccc(C(F)(F)F)c3)[nH]2)cc1F (stereo not drawn)	none (no result: 3CLpro inhibitor)
CCN(CC)c1ccc(C(=O)n2cnc3ccccc32)cc1	GDH-TPI inh 39.6
O=C(C=Cc1ccc2c(c1)OCO2)C1CC1	GDH-TPI inh 36.0 (no result: 3CLpro inhibitor)
Cc1ccc(S(=O)(=O)N(CC(=O)NC2CCC(C)CC2)c2cc(C)cc(C)c2)cc1 (stereo not drawn)	none (no result: 3CLpro inhibitor, GDH-TPI inh, BH1578 lux ind, Mtb FBA inh)
CC1CCCC(NC(=O)CSc2nnc(C(F)(F)F)n2C)C1C (stereo not drawn)	none (no result: 3CLpro inhibitor)
O=C(COC(=O)CCNS(=O)(=O)c1ccccc1)NC(=O)c1ccccc1	none (no result: 3CLpro inhibitor)
c1coc(-c2nc(-c3ccco3)c(-c3ccco3)nc2-c2ccco2)c1	Mtb FBA inh 32
CCCOc1ccc(-c2nc(C#N)c(N3CCc4ccccc4C3)o2)cc1	none
COc1cc(CC(=O)OCC(=O)N(C)C2CCCCC2)cc(OC)c1OC	none (no result: 3CLpro inhibitor)
O=C(O)CCNc1nc(-c2ccccc2)c2cc(Br)ccc2n1	none
Cc1c(NCc2nc3ccccc3[nH]2)c(=O)n(-c2ccccc2)n1C	GDH-TPI inh 40
CN(C)c1ccc(C(=O)NCCc2ccccc2-c2ccccc2CCC(=O)NCc2ccccc2)cc1	none (no result: 3CLpro inhibitor, GDH-TPI inh, BH1578 lux ind, Mtb FBA inh)
Nc1nc(N)c(N=O)c(Nc2cccc(Cl)c2)n1	none (no result: 3CLpro inhibitor, GDH-TPI inh, BH1578 lux ind, Mtb FBA inh)
Cc1cccc(Nc2ncc3c(n2)CC(C)CC3=O)c1 (stereo not drawn)	GDH-TPI inh 36.1
CC1CCC2(CC1)NC(=O)N(CC(=O)Nc1cccc(C#N)c1)C2=O (stereo not drawn)	none (no result: 3CLpro inhibitor)
CCS(=O)(=O)N1CCC2(CC1)OCCN2S(=O)(=O)c1ccc(C)cc1	none (no result: 3CLpro inhibitor)
CC/C(=N\NC(=O)CNC(=O)/C=C/c1ccc(OC)cc1)c1ccccc1	none
CN(C)S(=O)(=O)c1cccc(NC(=O)COC(=O)/C=C/c2ccc(Br)o2)c1	GDH-TPI inh 39
O=C(N/N=C/c1ccc2c(c1)OCO2)/C(=C/c1ccc2c(c1)OCO2)NC(=O)c1ccccc1	GDH-TPI inh 54.8
COc1cc2ccccc2cc1C(=O)N/N=C/c1cccs1	GDH-TPI inh 34.8 (no result: 3CLpro inhibitor)
CC1(C)OC(c2ccccc2)=C/C(=C\C=N\NC(=O)c2ccncc2)O1	GDH-TPI inh 33
COc1ccc(CNc2ncc(-c3ccc(Cl)cc3)n2C)c(OC)c1OC	none
C=C(C)Cn1c2ccc(NC(=O)NCc3ccc(F)cc3)cc2c(=O)n1C	Mtb FBA inh 189.7 (no result: 3CLpro inhibitor)
CC(=O)c1cc2c(cc1NC(=O)CN(C)S(=O)(=O)c1cccs1)OCO2	none (no result: 3CLpro inhibitor)
Cn1cc(Cl)c(C(=O)N/N=C/c2ccc3c4c(cccc24)CC3)n1	GDH-TPI inh 35.9, Mtb FBA inh 29.6 (no result: PrPC TRFRET)
CCOC(=O)C1CCN(C(=O)c2cc3c(ccc4ccccc43)o2)CC1	none
Cc1ccc(S(=O)(=O)N(C)C)cc1NC(=S)NC12CC3CC(CC(C3)C1)C2	Mtb FBA inh active
Cc1ccc(NC(=O)c2cc([N+](=O)[O-])ccc2N2CCOCC2)cc1S(=O)(=O)N(C)C	GDH-TPI inh 42
COc1cc2ccc(=O)oc2cc1O	Mtb FBA inh active (no result: 3CLpro inhibitor)
CCN(CC(=O)NCc1ccccc1Cl)CC(=O)Nc1c(F)cccc1F	GDH-TPI inh 44
Cc1ccc(-c2c(C#N)c(N)n(-c3ccccc3)c(=O)c2C#N)cc1	GDH-TPI inh 40.3
COC(=O)c1ccc(S(=O)(=O)c2ccc(Cl)cc2)c(N)c1	Mtb FBA inh 115
O=C(NCc1ccncc1)C1Cc2c(-c3ccccc3Oc3ccccc3)ccnc2O1 (stereo not drawn)	none (no result: 3CLpro inhibitor)
O=C(CN1CCCCC1)Nc1nnc(-c2ccc([N+](=O)[O-])cc2)s1	GDH-TPI inh 41
CNc1ccc2ncc(-c3cccc(C(=O)N(C)C)c3)n2n1	Mtb FBA inh 156 (no result: 3CLpro inhibitor)
CSc1nc2nc(Cl)c(Cl)nc2[nH]1	GDH-TPI inh 37, Mtb FBA inh active (no result: 3CLpro inhibitor)
Cc1ccc(S(=O)(=O)c2ccc([N+](=O)[O-])cn2)cc1	PrPC TRFRET 70
Cc1cc2oc(=O)cc(CN3CCCCC3C)c2cc1C (stereo not drawn)	none
COc1ccc2cc3c(N)nn(C(=O)c4cccc(F)c4)c3nc2c1	none
Cn1cccc1/C=N/NC(=O)c1cccs1	none
COCCCn1c(=O)c2sccc2n2c(CCCC(=O)NCc3ccc(OC)cc3)nnc12	none
CN1C(c2ccc(F)cc2)=CS/C1=C(\C#N)c1nnc2n1-c1ccccc1SC2	GDH-TPI inh 34
CC1(C)CC(=O)C2=C(C1)Nc1ccccc1NC2c1ccc2c(c1)OCO2 (stereo not drawn)	GDH-TPI inh 41.0
O=C1/C(=C/c2ccc(Cl)cc2)SC(=S)N1CCC(=O)N1CCCCC1CCO (stereo not drawn)	none
COc1cccc(-n2c(N)c(C(=O)Nc3c(C)n(C)n(-c4ccccc4)c3=O)c3nc4ccccc4nc32)c1	GDH-TPI inh 37
COC(=O)CC[C@@H](/C=C/C(=O)OC(C)(C)C)Sc1ccc(C(C)(C)C)cc1	none (no result: 3CLpro inhibitor, GDH-TPI inh, BH1578 lux ind, Mtb FBA inh)
Cc1cccn2cc(-c3ccc(S(=O)(=O)N4CCCCC4)cc3)nc12	Mtb FBA inh 135
O=C1c2cccc3cc([N+](=O)[O-])cc(c23)C(=O)N1/N=C/c1ccc(O)cc1O	GDH-TPI inh 56
O=C(CCCn1c(SCc2cc(=O)n3ccccc3n2)nc2ccccc2c1=O)NCC1CCCO1 (stereo not drawn)	GDH-TPI inh 33
COc1ccc(/C=C(\NC(=O)c2cccs2)C(=O)Nc2ccccc2C)cc1OC	GDH-TPI inh 38.3
COc1ccc(OC)c(C=NNC(=O)c2ccccc2NS(=O)(=O)c2cccs2)c1	GDH-TPI inh 31 (no result: 3CLpro inhibitor)
O=C(COC(=O)c1ccc[n+]([O-])c1)Nc1ccc(Cl)cc1[N+](=O)[O-]	none (no result: 3CLpro inhibitor)
CCOC(=O)N/N=C/c1ccc(N(CC)CC)cc1O	GDH-TPI inh 41.0
COc1ccc(OC)c(-c2nnc3n2N=C(c2ccc(OC)c(OC4CCCC4)c2)CS3)c1	GDH-TPI inh 32 (no result: 3CLpro inhibitor)
O=c1[nH]cnc2nn(C3OC(CO)C(O)C3O)nc12 (stereo not drawn)	none (no result: 3CLpro inhibitor, GDH-TPI inh, BH1578 lux ind, Mtb FBA inh)
CCc1c(C)nc2ncnn2c1Nc1ccc(C#N)c(Cl)c1	none
CCOC(=O)c1c(-c2ccccc2)oc2ccc(OCC(=O)NNC(=O)CCCC(=O)O)cc12	Mtb FBA inh 157
COc1ccc([N+](=O)[O-])cc1/C=N/NC(=O)/C(=C\c1cccs1)NC(=O)c1ccccc1	GDH-TPI inh 43.4
COC(=O)Cc1cc(=O)n(-c2ccccc2)[nH]1	none
COCCNC(=O)c1c(N)n(-c2cccc(C)c2)c2nc3ccccc3nc12	Mtb FBA inh 183
COc1ccc(C2CC(c3ccccc3C(F)(F)F)=NN2c2ccc(S(N)(=O)=O)cc2)cc1 (stereo not drawn)	Mtb FBA inh active (no result: 3CLpro inhibitor)
CC(C)C[C@@H]1COc2cccc(N3CCCC3)c2S(=O)(=O)N1	none (no result: 3CLpro inhibitor, GDH-TPI inh, BH1578 lux ind, Mtb FBA inh)
CC1(C)CC2CN(Cc3ccccc3)S(=O)(=O)N2C1 (stereo not drawn)	none (no result: 3CLpro inhibitor, GDH-TPI inh, BH1578 lux ind, Mtb FBA inh)
